Rows were chosen to be rich in hits. Some 3.5% of all compounds tested hit in one or more screens of this group.
Hck-Nef inh: inhibitors of Nef-activated human Hck kinase, primary screen, biochemical, Z-Lyte FRET, 384-well, Hck-YEEI; Tyrosine-protein kinase HCK (Homo sapiens), P08631; Recombinant Hck-YEEI plus Nef, Z-Lyte FRET kinase assay; inhibition, % at 20 µM; 0.68% of 220,000 active; AID 463187, 2010;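 active = Hck-Nef kinase inhibition above about 50%, limit read from the data; inactive = inhibition below that limit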;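 note: 0% = DMSO with Hck plus Nef and 100% = Hck alone without Nef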
Mcl1-Noxa inh: Mcl-1/Noxa binding inhibitors, primary screen, biochemical, TR-FRET, 1536-well. Induced myeloid leukemia cell differentiation protein Mcl-1 (Homo sapiens), Q07820. TR-FRET Mcl-1/Noxa peptide binding, 2 h. inhibition, % at 21.7 µM. 1.5% of 220,000 active;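 active = compounds that cut the protein-peptide binding signal by more than 50% relative to plate controls in a single-dose test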;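 note: His-tagged Mcl-1 with rhodamine Noxa BH3 peptide and terbium anti-His antibody; 0% = Mcl-1 plus Noxa peptide wells and 100% = peptide-only wells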
Target sequence (Q07820 whole entry, looked up): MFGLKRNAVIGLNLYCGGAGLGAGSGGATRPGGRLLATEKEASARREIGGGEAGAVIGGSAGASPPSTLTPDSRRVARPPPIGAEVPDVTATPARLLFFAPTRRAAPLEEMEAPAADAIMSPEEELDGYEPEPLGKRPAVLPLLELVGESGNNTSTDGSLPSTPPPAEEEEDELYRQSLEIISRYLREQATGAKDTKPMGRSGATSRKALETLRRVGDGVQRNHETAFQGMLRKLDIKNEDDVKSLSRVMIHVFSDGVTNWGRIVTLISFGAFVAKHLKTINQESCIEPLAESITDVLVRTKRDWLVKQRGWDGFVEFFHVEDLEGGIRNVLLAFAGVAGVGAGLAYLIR
Mcl1-Bid inh: Mcl-1/Bid binding inhibitors, primary screen, biochemical, TR-FRET, 1536-well | TR-FRET Mcl-1/Bid-Dy647 peptide binding | inhibition, % at 21.7 µM | 0.97% of 220,000 active;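 active = compounds that cut the binding signal by more than half at the single screening dose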;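 note: His-tagged Mcl-1 with europium anti-His antibody binding Bid BH3 peptide; 0% = Mcl-1 plus peptide wells and 100% = peptide-only wells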
eIF4E 4G PPI: eIF4E–eIF4G protein interaction inhibitors, primary screen, biochemical, uHTS, TR-FRET, eIF4GI fragment | Eukaryotic translation initiation factor 4E (Mus musculus) + Eukaryotic translation … | TR-FRET eIF4E-eIF4GI(517-606) binding, 2 h | inhibition, % at 21.7 µM | 0.37% of 220,000 active | AID 782, 2007;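 active = inhibition above about 30%, limit read from the data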;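 note: 0% = full FRET control wells and 100% = background wells lacking eIF4GI fragment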
14-3-3 Bad inh: inhibitors of 14-3-3 zeta/Bad binding, primary screen, biochemical, TR-FRET, bovine 14-3-3 zeta. 14-3-3 protein zeta/delta (Bos taurus), P63103. TR-FRET 14-3-3zeta/Dy647-pBad peptide displacement, 1 h. inhibition, % at 21.7 µM. 0.71% of 220,000 active. AID 781, 2007;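 active = inhibition above about 70%, limit read from the data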;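 note: 0% = full 14-3-3 plus peptide FRET controls and 100% = background without 14-3-3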
Target sequence (P63103 whole entry, looked up): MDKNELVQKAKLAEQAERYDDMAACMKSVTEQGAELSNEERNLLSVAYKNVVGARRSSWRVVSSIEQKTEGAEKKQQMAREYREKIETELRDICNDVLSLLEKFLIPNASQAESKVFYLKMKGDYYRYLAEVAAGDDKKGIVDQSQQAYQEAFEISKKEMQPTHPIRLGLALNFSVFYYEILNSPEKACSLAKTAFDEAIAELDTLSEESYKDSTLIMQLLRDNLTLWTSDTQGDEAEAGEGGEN
Bim-Mcl-1: inhibitors of Bim peptide binding to Mcl-1, primary screen, biochemical, bead-based flow cytometry, multiplex | inhibition, % at 10 µM | Induced myeloid leukemia cell differentiation protein Mcl-1 (Homo sapiens), Q07820 | Bim peptide-Mcl-1 binding | 0.1% of 190,000 active | AID 1009, 2008; in the data active = inhibition above about 40%;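 note: 0% = no compound tracer wells and 100% = peptide blocker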
Numbers without * were called inactive; x = no result given; [ ] = remark or other dose.

SMILES | Hck-Nef inh | Mcl1-Noxa inh | Mcl1-Bid inh | eIF4E 4G PPI | 14-3-3 Bad inh | Bim-Mcl-1
NC(=O)c1cc(-c2ccccc2)nc(N2CCOCC2)n1 | 10.4 | -12.2 | -34.9 | -4.3 | -2.9 | 1.0
COCCCNC(=O)c1c(N)n(-c2cccc(S(N)(=O)=O)c2)c2nc3ccccc3nc12 | 64.5* | 18.1 | 1.1 | -7.5 | -2.4 | 0.0
Cc1cc(N2C(=O)C=CC2=O)c([N+](=O)[O-])cc1C | 2.6 | 49.7 | 57.0* | 11.7 | -3.6 | -12.0
Cn1cc(/C=C/C(=O)c2ccccc2)c2ccccc21 | 18.9 | -22.0 | -13.9 | 3.3 | 90.5* | x
O=S(=O)(NCC(c1ccco1)N1CCOCC1)c1ccc(Cl)cc1 (stereo unspecified) | 0.6 | 8.8 | -4.9 | 1.1 | -6.8 | -3.0
O=C1CCCC2=C1C(c1ccco1)Nc1ccc3ccccc3c12 (stereo unspecified) | 14.4 | 99.0* | 60.0* | 20.6 | 72.5*[fluorescence artefact?] | 1.0
CC(=O)Nc1ccc(C(=O)Nc2nc(-c3cccnc3)cs2)cc1 | 9.8 | 34.9 | -40.2 | 2.7 | 27.7 | 0.0
O=C(Nc1ccncc1)c1ccc(F)cc1 | 0.1 | -20.4 | -6.5 | -5.6 | -5.2 | 1.0
COC(=O)COc1ccc2c(=O)c(-c3ccccc3)coc2c1 | 0.5 | -1.1 | -0.9 | -0.1 | 1.6 | x
Cn1c(CSCc2ccc(Cl)cc2)n[nH]c1=S | 0.4 | 31.7 | -20.5 | 2.8 | -5.6 | -7.0
Cc1cccn2c(CN3CCCN(C=O)CC3)c(C(=O)N(C)CCc3ccccc3)nc12 | -6.2 | 5.8 | -25.2 | 2.7 | -4.7 | 0.0
O=c1cc(CSc2nnc(-c3cccs3)n2Cc2ccccc2)nc2sc3ccccc3n12 | 6.9 | 59.4* | -96.9 | -6.7 | -14.2 | -1.0
O=C(Nc1cccc2nsnc12)c1ccc(-c2ccc(Br)cc2)o1 | 9.7 | 27.3 | 63.0* | -2.5 | -6.2 | -1.0
CCOc1ccc(OCCN2CCCCC2)cc1 | 5.6 | 25.2 | 1.9 | 1.2 | 39.8 | 0.0
Clc1ccccc1-c1nc2ccccc2[nH]1 | 16.6 | -7.1 | 76.9* | 2.5 | -0.6 | x
CC(C)C(=O)OCC(=O)NCc1ccccc1Cl | 1.1 | 12.7 | -16.0 | -2.3 | -9.2 | -1.0
O=c1c2cnn(-c3ccccc3)c2nc(-c2cccs2)n1-c1cccc(Cl)c1 | -0.9 | 14.6 | 79.3* | 7.4 | 52.5 | 22.0
C/C(N)=C(/C#N)C(=O)CSc1nc2cc(Cl)ccc2s1 | -0.4 | 53.1* | -13.0 | -9.1 | -2.1 | -2.0
CC(=O)Oc1c(C)cc(Cl)cc1C(=O)Nc1ccc([N+](=O)[O-])cc1Cl | 5.5 | 6.8 | 1.4 | -1.2 | 10.2 | -4.0
O=S1(=O)CC/C(=N/Nc2ccc(C(F)(F)F)cn2)c2cc(F)ccc21 | 12.3 | 13.6 | 20.9 | 87.3* | 9.1 | 2.0
CCN(CC)S(=O)(=O)c1ccc(C(=O)OC2CCCCC2CN(C)C)cc1 (stereo unspecified) | 1.2 | -3.7 | 50.9* | 7.5 | 1.2 | -3.0
COc1ccc2c(c1)N(S(=O)(=O)c1ccccc1)CCC2=O | 3.8 | 32.5 | 10.2 | 7.3 | 8.3 | 0.0
Cn1c(=O)c(C(=O)COC(=O)c2cc(-c3ccco3)nc3ccccc23)c(N)n(Cc2ccccc2)c1=O | 61.3* | 96.2* | -8.8 | 14.0 | -13.2 | 2.0
CCCCn1c(SCC(=O)NCc2ccco2)nc2ccccc2c1=O | 2.5 | 4.9 | 0.0 | -4.6 | -14.9 | 0.0
O=C(O)CCN1C(=O)c2ccc(NC(=O)c3ccco3)cc2C1=O | -15.0 | 15.6 | 3.7 | -0.8 | 11.0 | 0.0
SMILES | Hck-Nef inh | Mcl1-Noxa inh | Mcl1-Bid inh | eIF4E 4G PPI | 14-3-3 Bad inh | Bim-Mcl-1
Cc1oc2cc3oc(=O)c4c(c3cc2c1C)CCC4 | 0.8 | -13.2 | -13.8 | -1.7 | 4.4 | -2.0
CCOc1cccc(CNCCSc2nnnn2C)c1 | 12.5 | 21.3 | 22.5 | 3.1 | 14.9 | -3.0
COc1cc(SSc2cc(OC)cc([N+](=O)[O-])c2N)c(N)c([N+](=O)[O-])c1 | -42.8 | 75.3* | -13.4 | 15.9 | 7.6 | x
S=C(Nc1ccc(Nc2ccccc2)cc1)Nc1ccccn1 | 94.4* | 25.3 | -26.5 | 1.2 | -8.6 | -4.0
Cc1cccc(OCc2nnc(SCC(=O)Nc3cccc(C(=O)N4CCOCC4)c3)o2)c1C | 5.6 | 11.2 | -73.0 | 4.0 | -3.8 | -1.0
CN(C)c1ccc(/C=N/NC(=O)c2ccc3nc[nH]c3c2)cc1 | -63.1 | 16.3 | -8.8 | 10.7 | 0.1 | x
O=C(CN1CCN(CCN2C(=O)c3cccc4cccc(c34)C2=O)CC1)c1ccc(F)cc1 | 1.9 | 18.2 | 97.8* | -9.8 | -9.5 | -1.0
Cc1cc(S(=O)(=O)NCc2ccccc2)ccc1OCC(=O)NCC1CCCO1 (stereo unspecified) | -12.4 | 4.3 | -18.3 | 2.3 | -6.3 | 0.0
COC(=O)c1c(-c2cccnc2)csc1NC(=O)c1cc(C)on1 | 9.3 | 57.5* | -8.0 | -0.6 | 2.6 | -3.0
Nc1ccc(N2CCCCC2)c(Cl)c1 | 5.8 | 20.3 | -18.7 | 9.5 | -5.6 | 0.0
COc1ccc(C(=O)Oc2ccc(/C=N/NC(=O)c3ccccc3OC)cc2[N+](=O)[O-])cc1 | 1.0 | 36.7 | 31.1 | -4.2 | 0.5 | -2.0
CCN(CC)CC(=O)NC12CC3CC(CC(C3)C1)C2 | -3.8 | 37.0 | 63.1* | -11.3 | 18.3 | 0.0
O=C(CCO)c1ccc(O)cc1 | 25.8 | 77.9* | -22.6 | 10.2 | 74.5* | -5.0
Cn1c(N/N=C/c2cc3ccccc3nc2Cl)nc2ccccc21 | -3.4 | -3.3 | -51.8 | -2.3 | -1.1 | -2.0
O=c1oc2cc(O)ccc2cc1-c1nc2c(s1)CCc1ccccc1-2 | -9.6 | 53.6* | -37.4 | -5.4 | 3.4 | x
CCCONC(=O)Nc1ccccc1[N+](=O)[O-] | 0.6 | -8.6 | 65.8* | -1.0 | 5.7 | -4.0
Nc1ccc(N2CCN(c3ccc(Cl)c(Cl)c3)CC2)cc1 | 6.8 | 19.1 | -8.8 | 12.6 | -3.2 | -1.0
CCOc1ccccc1Oc1c(C)oc2c(CN3CCN(CCO)CC3)c(O)ccc2c1=O | -0.7 | x | x | x | x | 5.0
CCn1c2ccccc2c2cc(NC(=O)c3ccco3)ccc21 | -5.8 | 20.1 | 19.2 | 2.0 | 91.0* | -7.0

Compound activity deposited in PubChem by several laboratories.
